Screening results from PubChem.
CYP2C19 act – activators of human cytochrome P450 2C19 | P33261 | recombinant CYP2C19, luciferin-H EGE luminescence; hits give high values; 0 = fully inhibited enzyme, 1 = untreated enzyme | activation factor at 5 µM | 96,000 tested, under 10 active | AID 1025;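 active = activation factor of at least 2 at 5 µM in the primary screen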
Target sequence (P33261 whole entry, looked up): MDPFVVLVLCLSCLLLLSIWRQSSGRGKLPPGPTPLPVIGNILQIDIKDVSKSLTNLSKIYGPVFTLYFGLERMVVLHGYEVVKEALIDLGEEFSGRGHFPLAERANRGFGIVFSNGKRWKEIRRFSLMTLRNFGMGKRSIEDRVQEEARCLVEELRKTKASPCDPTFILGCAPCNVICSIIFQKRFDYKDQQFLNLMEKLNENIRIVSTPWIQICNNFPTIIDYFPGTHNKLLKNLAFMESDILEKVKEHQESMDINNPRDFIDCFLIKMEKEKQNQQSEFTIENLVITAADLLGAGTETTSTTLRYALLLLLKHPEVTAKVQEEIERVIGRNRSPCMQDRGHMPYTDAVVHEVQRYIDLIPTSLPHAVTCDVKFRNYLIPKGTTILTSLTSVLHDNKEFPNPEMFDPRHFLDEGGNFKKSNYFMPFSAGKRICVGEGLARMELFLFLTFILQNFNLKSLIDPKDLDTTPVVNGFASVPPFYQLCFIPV
CYP2C9 act – increases human cytochrome P450 2C9 activity. P11712. recombinant CYP2C9, luciferin-H conversion, luminescence; hits give high values; factor 1 = untreated enzyme, 0 = blocked. activation factor at 5 µM. actives 1.4% (n = 96,000). AID 1024;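 active = activation factor of 2 or more for CYP2C9 at a 5 µM dose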
CYP2C19 inh – blocks human cytochrome P450 2C19; inhibition, % at 5 µM; P33261; AID 778; actives 21% (n = 96,000); CYP2C19 Supersomes, luciferin-H EGE luminescence, 30 min;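 active = CYP2C19 inhibition above a set limit at 5 µM in the primary screen, cut at about 50% in these data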
Cav3 T inh – human Cav3.2 channel inhibition, primary screen. B-score at 10 µM. O95180. Cav3.2-expressing cells, Fluo-4 calcium fluorescence FDSS; hits give low values. actives 4% (n = 100,000);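 active = single-dose well whose peak fluorescence ratio is a statistical outlier from its plate by either plate-standardised score or position-corrected B-score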
PTK2B oligo ant – Pyk2 (human) oligomerization antagonism; actives 0.83% (n = 99,000); Q293 cells, Pyk2 FERM NanoBiT luminescence; hits give low values; AID 1347419; z-score (the deposit names both 25 µM and 10 µM);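 active = Z-score of -3 or lower, scaled per plate to the spread of control and sample wells; inactive = z-score above -3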;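 note: negative z-score means lost luminescence so less FERM oligomerization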
CYP2C9 inhib – inhibitors of human CYP2C9; P11712; CYP2C9 Supersomes, luciferin-H conversion, luminescence; inhibition, % at 5 µM; actives 20% (n = 96,000);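 active = blocking of liver enzyme CYP2C9 beyond about 50% at 5 µM, limit read from the data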
Numbers stand for hits; n = inactive; x = no result shown. Sampled rows, rich in hits. Any-hit rate of the full collection: about 27%.

SMILES | CYP2C19 act | CYP2C9 act | CYP2C19 inh | Cav3 T inh | PTK2B oligo ant | CYP2C9 inhib
Cc1cccc(OCC(=O)Nc2ccc3c(c2)OCO3)c1C | n | n | n | n | n | n
O=C1/C(=C\c2cccnc2)CCc2ccccc21 | n | n | 75 | x | n | n
Cc1ccc(N(CC(O)Cn2c3ccccc3c3ccccc32)S(C)(=O)=O)cc1 (configuration not stated) | n | n | 94 | n | n | 96
Cc1ccc(CNn2cnnc2SCc2ccc(F)cc2)cc1 | x | x | x | n | n | x
CCCCCCCCCCCC(=O)c1c(O)cccc1O | x | x | x | n | x | x
CCc1ccc(CNCCSc2nnnn2C)cc1 | n | n | 70.2 | n | n | n
Cn1c(CO)cnc1SCc1ccc([N+](=O)[O-])cc1 | n | n | 65 | n | n | n
CCOc1cc(C=C(C(=O)OC)C(=O)OC)ccc1OCc1ccc([N+](=O)[O-])cc1 | n | n | n | n | n | n
CCCC(C)C(=O)Nc1nc(C)c(-c2csc(Nc3ccccc3OC)n2)s1 (configuration not stated) | n | n | n | n | x | 73.5
O=C1c2ccccc2C(=O)N1CCc1nc(-c2ccncc2)no1 | n | n | 97 | n | n | 72
COc1ccc(-c2nc3n(n2)C(c2ccccc2Cl)C(C(N)=O)=C(C)N3)cc1 (configuration not stated) | n | n | 53 | n | x | n
Cc1c(NC(=O)c2nn(C)c(=O)c3ccccc23)c(=O)n(-c2ccccc2)n1C | x | x | x | x | n | x
NC(=O)[C@@H]1CCNc2c(I)cc([N+](=O)[O-])cc2C(=O)N[C@@H](CCC(=O)O)C(=O)N[C@@H](CO)C(=O)N1 | x | x | x | n | x | x
COc1ccc(C2C(C(=O)OCC(=O)Nc3ccc(C)cc3)CCC(=O)N2c2ccc(OC)cc2)cc1 (configuration not stated) | n | n | 75 | n | n | 74
CC(C)(C)CC(=O)NCc1ccc(F)cc1 | n | n | 53 | n | n | n
C/C(=N\NC(=O)c1ccccc1[N+](=O)[O-])c1c(O)cc(C)oc1=O | x | x | x | x | n | x
C(=N\Nc1nc(-c2ccccc2)cs1)/c1cccnc1 | n | n | 93 | n | n | 89
CCOc1ncccc1C(=O)OCC(=O)Nc1ncc(C(F)(F)F)cc1Cl | n | n | 62 | n | n | n
CC(=O)C1=C(C)Nc2ncnn2C1c1ccc(Cl)cc1Cl (configuration not stated) | n | n | 68 | n | n | n
Cc1ccc(-c2cc(C(=O)N/N=C\c3cnn(C)c3C)c3ccccc3n2)cc1C | n | n | 87 | n | n | 99
Cc1nnc(SCc2ccc(F)cc2)n1NC/C=C/c1ccccc1 | x | x | x | n | n | x
Cc1ccc(N(CC(=O)NCCSCc2ccco2)S(C)(=O)=O)cc1 | n | n | n | n | n | n
COc1cccc(N2CCN(C(=O)c3ccc(N4C(=O)NC5CC4(C)Oc4ccccc45)cc3)CC2)c1 (configuration not stated) | n | n | n | x | n | n
Cc1ccccc1NC(=O)Cn1nnc(-c2ccc(N3CCOCC3)cc2)n1 | n | n | n | n | n | n
Cc1cc(C)n(CCOc2ccc(Cl)cc2Cl)n1 | n | n | 96.8 | n | n | n
SMILES | CYP2C19 act | CYP2C9 act | CYP2C19 inh | Cav3 T inh | PTK2B oligo ant | CYP2C9 inhib
Cn1c(Cl)c(/C=N/OC(=O)c2cccc(Cl)c2)c2ccccc21 | n | n | n | n | n | n
COc1ccccc1C(CC(N)=O)c1ccco1 (configuration not stated) | n | n | n | n | n | n
COc1ccc2nc(N3CCCC3)[nH]c2c1 | n | n | n | n | n | n
CC(=O)O[C@H]1C[C@@]2(C)[C@@H](C[C@@H](O)[C@H]3[C@@]4(C)CC[C@@H](O)[C@@H](C)C4CC[C@@]32C)/C1=C(\CCC=C(C)C)C(=O)O (some centres not stated) | x | x | x | n | x | x
CC(C)(C)NC(=O)c1ccccc1-c1nc(-c2ccccc2Cl)no1 | n | n | 85.0 | n | n | 100.4
COc1ccccc1CNC(=O)C1CCCN1S(=O)(=O)c1cccc2cccnc12 (configuration not stated) | n | n | 83 | n | x | n
Cc1cc(N2C(=O)C(O)=C(C(=O)c3ccco3)C2c2cccnc2)no1 (configuration not stated) | n | n | n | x | x | n
COc1ccc(/C=c2/sc3n(c2=O)NC2(c4ccccc4)N(C)C(=O)N(C)C2(c2ccccc2)N=3)cc1 (configuration not stated) | n | n | n | n | n | 59.8
COc1ccc(CC(=O)OCc2cc3cccc(C)c3[nH]c2=O)cc1 | n | n | n | n | n | n
Cc1ccc2c(CC(=O)NCc3ccc4c(c3)OCO4)coc2c1 | n | n | 52 | -4.6 | n | 79
O=C(NNC(=O)C1CC(c2cccnc2)=NO1)Nc1cccc(F)c1 (configuration not stated) | n | n | n | x | n | n
